Measurements: PubChem BioAssay AID1159524 (National Center for Advancing Translational Sciences (NCATS), 2015)
Hit rate of the full screen: of about 410,000 compounds, about 5,100 (1.2%) were called active. Entries that show only a call come without a potency. About 8% were inconclusive and are not listed. The call rests on the fitted dose curve; tested in HEK293T cells. Only a selection was taken, and actives are over-represented in it overall.

Assay: High Throughput Screening for Foot and Mouth Disease Virus Antivirals; further: read-out not given here; nearly all actives have a fitted effect of over 45% in size
Details: FMDV antiviral cell-based qHTS; series mostly up to 57.9 µM
Potency means the concentration at half of the fitted maximal effect.

| SMILES | Potency | activity change, negative = inhibition |
| --- | --- | --- |
| CC1=C(C(=O)OCc2ccccc2)C(c2ccco2)n2ncnc2N1 (stereo not drawn) | 28.2 µM (active) |  |
| Cn1cc(-c2nc3cncnc3n(-c3ccccc3)c2=O)c2ccccc21 | inactive |  |
| CCCc1nc(SCC(=O)Nc2ccccc2OC)c2c(=O)n(C)c(=O)n(C)c2n1 | 25.1 µM (active) |  |
| COc1ccc(-c2nc3cnc(Oc4ccccc4)nc3n(Cc3cccs3)c2=O)cc1 | inactive |  |
| COc1ccc2[nH]cc(CCNc3cc(-c4ccccc4CN(C)C)ncn3)c2c1 | inactive |  |
| Cc1ccc(OC(=O)c2c(C)nn(-c3ccccc3)c2C)cc1 | inactive |  |
| O=C(c1cccc(Cl)c1)N1CCN(CCc2ccncc2)CC1 | inactive |  |
| COC(C[C@H](O)CC(=O)[C@@H](C)OCc1ccccc1)OC | inactive |  |
| COc1ccc(F)c(CN2CCC3(CCC(CNC(=O)c4ccn(C)n4)O3)CC2)c1 (stereo not drawn) | inactive |  |
| CC(=O)Nc1ccc(S(=O)(=O)N2CCN(c3ccc([N+](=O)[O-])c(NCCN4CCOCC4)c3)CC2)cc1 | inactive |  |
| COc1ccc(C(=O)/C=C/Nc2ccccn2)cc1 | 8.91 µM (active) |  |
| C=CCN1C(=O)NC(=O)/C(=C/c2ccc(OCC(=O)Nc3ccc(C)cc3)cc2)C1=O | inactive |  |
| COC1[C@H](OC(N)=O)C(O)[C@H](Oc2ccc3c(O)c(NC(=O)c4ccc(O)c(CC=C(C)C)c4)c(=O)oc3c2C)OC1(C)C (stereo partly drawn) | inactive |  |
| COc1ccc(CN(C)CCn2cc(C(=O)N3CCSCC3)nn2)cc1C | inactive |  |
| COc1ccc(-c2cc(C(=O)NCc3cc(OC)c(OC)c(OC)c3)[nH]n2)cc1 | inactive |  |
| CCOC(=O)c1[nH]c(C)c(CCC(=O)N2CCN(c3ccccc3)CC2)c1C | inactive |  |
| Cn1nnnc1SCCCNCc1cccc(OCc2ccc(Cl)cc2)c1 | inactive |  |
| COc1cccc(CC(=O)Nc2nc(-c3ccc(OC)c(OC)c3)cs2)c1 | 35.5 µM (active) |  |
| COc1ccc(-c2nn(C)c(=O)c3ccccc23)cc1NC(=O)COc1ccccc1 | 17.8 µM (active) |  |
| COc1ccc(NC(=O)CN(C)C(=O)c2ccc(NC3CC3)c([N+](=O)[O-])c2)cc1 | inactive |  |
| Cc1ccc(NC(=O)CSc2nc3c([nH]c4ccccc43)c(=O)n2-c2ccccc2)c(C)c1 | inactive |  |

| SMILES | Potency | activity change, negative = inhibition |
| --- | --- | --- |
| CCOc1ccc(NC(=O)CN(Cc2ccccc2)S(=O)(=O)c2ccc(Cl)cc2)cc1 | inactive |  |
| O=C(Nc1ccc2c(c1)nc1n2CCCCC1)c1cc(S(=O)(=O)N2CCOCC2)ccc1Cl | 25.1 µM (active) |  |
| Cc1cccc(-n2ncc(C(=O)N3CCc4ccccc4C3)c2C2CCN(C(=O)OC(C)(C)C)CC2)c1 | 2 µM (active) |  |
| CCCCC(O)(CCCC)C(=O)NN(C(=O)CCl)c1ccccc1 | 31.6 µM (active) |  |
| CCNc1ccc(C(=O)OCC(=O)N2c3ccccc3NC(=O)C2(C)C)cc1[N+](=O)[O-] | 20 µM (active) |  |
| COc1ccc(C2=NS(=O)(=O)N(C)C(C(=O)NC(C)c3ccccc3)=C2)cc1 (stereo not drawn) | inactive |  |
| CC(C)c1ccc(NC(=O)c2cc(S(=O)(=O)N3CCc4ccccc4C3)ccc2F)cc1 | inactive |  |
| CCOC(=O)CSc1nc2ccc(C)cc2n2cnnc12 | inactive |  |
| COC(C[C@@H]1O[C@@H]1C(=O)[C@H](C)OCc1ccccc1)OC | inactive |  |
| COCCn1c(=O)c(-c2cccs2)nc2cncnc21 | inactive |  |
| O=C(c1cccc(C(=O)N2CCN(c3ccc(F)cc3)CC2)c1)N1CCN(c2ccc(F)cc2)CC1 | 39.8 µM (active) |  |
| CC(C)c1cc(C(=O)N2CCOc3ccc(CN4CCC(Oc5cccnc5)CC4)cc3C2)n[nH]1 | inactive |  |
| Cc1ccc2c(c1)c1c(c(=O)n(-c3ccccc3)c(=O)n1CC(=O)c1ccc(Cl)cc1)n2C | inactive |  |
| c1ccc2c(c1)[I+]c1ccccc1-2 |  | -35.5% [at 97.4 µM] (inactive) |
| O=C(Nc1ccc(F)cc1)C1CCCN(S(=O)(=O)c2ccc(-n3cnnn3)cc2)C1 (stereo not drawn) | inactive |  |
| Cc1cc(C)c2oc(-c3cccc(NC(=O)c4cccc(F)c4)c3C)nc2c1 | inactive |  |
| CC(C)C(=O)NC(C)c1nnc2n1CCN(Cc1cccc3ncccc13)CC2 (stereo not drawn) | inactive |  |
| C[C@@H]1C[C@@H]2O[C@H]2/C=C\C=C\C(=O)Cc2c(Cl)c(O)cc(O)c2C(=O)O1 | 0.1 µM (active) |  |
| COc1ccccc1C(=O)Nc1c(C(=O)N(C)Cc2ccccc2)sc2nc(C)c(Cl)c(C)c12 | inactive |  |
| O=C(c1cnccn1)N1CCC2(CCN(Cc3cc(C(F)(F)F)cc(C(F)(F)F)c3)CC2)CC1 | inactive |  |
| CCC(=O)Nc1ccccc1-c1nc2ccccc2n(CC(=O)Nc2ccc(C)c(C)c2)c1=O | inactive |  |

| SMILES | Potency | activity change, negative = inhibition |
| --- | --- | --- |
| Cc1nc2cnc(N3CCNCC3)nc2n(CCc2ccccc2)c1=O | inactive |  |
| COc1ccccc1N1CCN(C(=O)c2ccc(Cl)c(S(=O)(=O)N3CCCC3)c2)CC1 | 20 µM (active) |  |
| Cc1cnc(C)c(-c2cc(F)c3c(c2)CC(CNC(=O)c2cccc(Cn4cccn4)c2)O3)n1 (stereo not drawn) | inactive |  |
| CC(=O)Nc1ccc(C(=O)NNC(=O)CCCCC(=O)NNC(=O)c2ccc(NC(C)=O)cc2)cc1 | inactive |  |
| COCCNC(=O)c1ccc2c(c1)N=C(C)c1cc(C)ccc1S2 | inactive |  |
| CCNS(=O)(=O)c1ccc(CCC(=O)N2CCN(c3ccc(OC)cc3)CC2)cc1 | inactive |  |
| O=C(Nc1ccccc1)N[C@H]1C[C@H](C(=O)O)Nc2cc(Cl)cc(Cl)c21 | inactive |  |
| COc1ccccc1N1CCN(c2ncnc3onc(-c4cccc(Cl)c4)c23)CC1 | inactive |  |
| CN1CCCCCC1C(=O)NCCN1Cc2ccccc2OC(c2ccsc2)C1 (stereo not drawn) | inactive |  |
| Cc1ccc(S(=O)(=O)c2cn(Cc3ccccc3)c3cc(N4CCCC4)c(F)cc3c2=O)c(C)c1 | inactive |  |
| C=C1C([C@@]2(C)C(OC(C)=O)CC(=O)O[C@@](C)(COC(C)=O)C2CC(=O)OC)C(OC=O)C(OC(=O)C(O)C(C)CC)[C@]2(C)C(c3ccoc3)CC(=O)C12O (stereo partly drawn) | inactive |  |
| COC(=O)c1ccccc1NC(=O)c1ccc2c(=O)n3c(nc2c1)CCCCC3 | inactive |  |
| CCc1ccc(-n2nnc(-c3nc(-c4ccccc4)no3)c2C)cc1 | inactive |  |
| COc1ccc(C2Sc3ccccc3NC3=C2C(=O)c2ccccc23)c(OC)c1OC (stereo not drawn) | inactive |  |
| COc1cccc(CN(C)CC(=O)NCc2ccccc2Cl)c1OC | inactive |  |
| N#CCCN(C(=O)COC(=O)c1ccc2c(c1)OCCO2)c1ccccc1 | inactive |  |
| CCOc1ccc(CNC(=O)c2ccc3nc(CC)c(CC)nc3c2)cc1OC | inactive |  |
| N#CCCn1cnc2ccccc21 | inactive |  |
| Cc1nnc(SCCCCSc2nnc(C)c(=O)[nH]2)[nH]c1=O | inactive |  |
| CCC(C)[C@@H](N)C(=O)O (stereo partly drawn) | inactive |  |
| COc1ccc2[nH]cc(CCNCc3ccc(Br)cc3)c2c1 | inactive |  |
